Where “and” joins values, the source holds several entries; their conditions need not be identical. Equal entries are not always repeated. Where a structure was tested more than once in an assay, its records may differ in their call. Calls of active or inactive are those of the source. The calls were made as follows: active = hit-call score of the fitted dose curve at least 0.9, where 1 is the maximum; inactive = score below 0.9.

Read-out in the assay: CD69, CD69 (gene 969)
Description: BSK_LPS_CD69: BioMAP Diversity Plus: LPS Assay for CD69 Biomarker Activity (AID 2284303). The settings on record: primary human HUVEC with PBMC. On the procedure: BSK_LPS is a cell-based, multiplexed-readout assay that uses umbilical vein endothelium and peripheral blood mononuclear cells, a human vascular primary cell co-culture, with measurements taken at 24 hours after chemical dosing in a 96-well plate.BSK_LPS_CD69 is an assay component measured in the BSK_LPS assay. It measures CD69 antibody related to regulation of gene expression using ELISA technology.Data from the assay component BSK_LPS_CD69 was analyzed at the endpoint, BSK_LPS_CD69, in the positive analysis fitting direction relative to DMSO as the negative control and baseline of activity. Using a type of binding reporter, gain or loss-of-signal activity can be used to understand protein changes. To generalize the intended target to other relatable targets, this assay endpoint is annotated to the 'cytokine' intended target family, where the subfamily is 'inflammatory factor'.
The levels of cell surface (or secreted, indicated by the prefix "s") biomarker endpoints were measured by ELISA. Overt cytotoxicity to cells in confluent adherent cultures (all systems other than the BT system) was assessed by measuring total protein levels using sulforhodamine B (SRB) staining in parallel cultures at the time of biomarker measurements, indicated as SRB endpoints. For proliferation assays for adherent cell types, individual cell types are cultured at sub-confluence and relative cell numbers quantified by SRB staining at time points optimized for each system (48 h: 3C and CASM3C systems; 72 h: BT and HDF3CGF systems; 96 h: SAg system). SRB was performed by staining cells with 0.1% SRB after fixation with 10% TCA and reading wells at 560 nm.Viability and proliferation of PBMC (T cells) was quantified by Alamar Blue reduction for the SAg and BT systems. For PBMC viability (referred to as PBMC Cytotoxicity within the assay endpoint names), cells were plated (75,000/well in a 96-well plate) and then chemical samples added for 1 h before addition of activators, SEB and TSST-1 (20 ng/mL final concentration each). Cells were incubated for 90 h. Then, Alamar Blue (20 uL/well) (Invitrogen, Cat DAL1100) was added for 6 h, and the plates were read with a fluorescence microplate reader at 546/580 nm (excitation/emission). For PBMC proliferation, cells were plated and activated as above but incubated for only 16 h prior to addition of Alamar Blue. Plates were read after 6 h.
Take `O=C1NS(=O)(=O)c2ccccc21`: the result was inactive.

On to `O=C(CC(=O)C(F)(F)C(F)(F)C(F)(F)F)c1cccs1`, for which the outcome was inactive.

For `CCCCCCCCCCCC`, the half-maximal activity concentration (AC50) is 30.1 µM (active) and the result was inactive.

Turning to `O=C(O)C(F)(F)OC(F)(F)C(F)(F)OC(F)(F)C(F)(F)OC(F)(F)C(F)(F)C(F)(F)C(F)(F)F`, the concentration at half-maximal activity (AC50) was 39.9 µM (active) and 41.2 µM (active).

With `O=S(=O)(O)C(F)(F)C(F)(F)C(F)(F)C(F)(F)C(F)(F)C(F)(F)C(F)(F)C(F)(F)C(F)(F)C(F)(F)F`, the half-maximal activity concentration (AC50) was 14.6 µM (active) and 3.91 µM (active).

In the case of `O=P(O)(O)CCC(F)(F)C(F)(F)C(F)(F)C(F)(F)C(F)(F)C(F)(F)F`, the outcome was inactive.

For the compound `OCC(F)(F)C(F)(F)C(F)(F)C(F)(F)C(F)(F)C(F)(F)C(F)(F)C(F)(F)C(F)(F)C(F)(F)C(F)(F)F`, the result was inactive.

Consider `CN(CCO)S(=O)(=O)C(F)(F)C(F)(F)C(F)(F)C(F)(F)C(F)(F)C(F)(F)C(F)(F)C(F)(F)F`, for which the outcome was inactive.

For the compound `O=P(O)(O)CCC(F)(F)C(F)(F)C(F)(F)C(F)(F)C(F)(F)C(F)(F)C(F)(F)C(F)(F)F`, the result was inactive.

For `C=CC(=O)OCCC(F)(F)C(F)(F)C(F)(F)C(F)(F)C(F)(F)C(F)(F)C(F)(F)C(F)(F)F`, the result was inactive.

On to `O=C(O)CCC(F)(F)C(F)(F)C(F)(F)C(F)(F)C(F)(F)F`, for which the outcome was inactive and the AC50 is 5.95 µM (active).

Regarding `CN(Cc1cnc2nc(N)nc(N)c2n1)c1ccc(C(=O)N[C@@H](CCC(=O)O)C(=O)O)cc1`, the outcome was inactive.

In the case of `Oc1ccc(Cc2ccccc2O)cc1`, the result was inactive.

`O=C(O)CCC(F)(F)C(F)(F)C(F)(F)C(F)(F)C(F)(F)C(F)(F)F`: the result was inactive.

In the case of `Oc1c(Cl)cc(Cl)cc1Sc1cc(Cl)cc(Cl)c1O`, the AC50 was 24.3 µM (active) and 27.4 µM (active).

As a reminder, the AC50 is the concentration giving half of the maximal activity seen.

The record behind these values is PubChem BioAssay (EPA / NIEHS).
